Drawing on PubChem BioAssay, this text covers fold change and cell count for 29 molecules.

The assay can be described thus: viability loss with induced miR-34 in A549 – imaging, A549 dox-inducible miR-34, nuclei and caspase counts, primary screen (AID 1347080). Further: test concentration not given here. The note with it: A549 miR-34 inducible, Hoechst nuclei count, 48 h.
Where [1] appears, read: stronger effect = lower value, cell number ratio, induced over uninduced.
The mark [2] stands for this setting: measured here: relative caspase fold change +Dox/-Dox.
[3] abbreviates: measured here: total cells with miR-34 induction, stronger effect = lower value.
[4] abbreviates: measured here: total cells without miR-34 induction.

Active and inactive are the calls of the source.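 How the source made its calls: active means compounds whose cell count with miR-34 switched on is under 0.7 times the count with it off; inactive means the rest.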

Consider `CCCCC[C@H](O)/C=C/[C@H]1C(=O)C[C@H](O)[C@@H]1C/C=C\CCCC(=O)NCCO`, for which the fold change runs as follows: under setting [1], 1.05 (inactive); under setting [2], 1.15. Besides, the cell count reads like this: under setting [3], 6200; under setting [4], 5900.
On to `CCCCC[C@H](O)/C=C/[C@H]1[C@H](O)CC(=O)[C@H]1C/C=C\CCCC(=O)O`, for which the fold change under setting [1] was 0.969 (inactive) and the fold change under setting [2] was 1.41. Also, the cell count runs as follows: under setting [3], 5730; under setting [4], 5910.
For `C[C@@H](C(=O)O)c1ccc(-c2ccccc2)c(F)c1`, in that order: 0.967 (inactive), 0.615, 6150 and 6360.
For `Cc1nc(-c2ccc(C(F)(F)F)cc2)sc1C(=O)NCc1ccc(OC(C)(C)C(=O)O)cc1`, in that order: 0.946 (inactive), 0.5, 5220 and 5520.
For `CCCCC[C@H](O)/C=C/[C@H]1[C@H](O)CC(=O)[C@@H]1C/C=C\CCCC(=O)NCCO`, in that order: 1.16 (inactive), 1.44, 6290 and 5420.
In the case of `CCCC/C=C/C=C/C=C\CCCCCCCC(=O)OC`, the fold change by setting is: under setting [1], 0.701 (inactive); under setting [2], 0.864. Further, the cell count reads like this: under setting [3], 3920; under setting [4], 5590.
For `CCCCCC(=O)/C=C/C=O` the same measures were 1.01 (inactive), 1.61, 5770 and 5720.
Regarding `CC/C=C\C/C=C\C/C=C\C/C=C\C/C=C\CCCC(=O)O[C@H](COCCCCCCCCCCCCCCCC)COP(=O)([O-])OCC[N+](C)(C)C`, the fold change reads like this: under setting [1], 0.886 (inactive); under setting [2], 1.31. Moreover, the cell count under setting [3] turned out to be 5330 and the cell count under setting [4] was 6010.
As to `CC(=O)O[C@@]12C[C@@H](C)[C@@]3(O)[C@@H](C=C(CO)C[C@]4(O)C(=O)C(C)=C[C@@H]34)[C@@H]1C2(C)C`, the fold change under setting [1] was 0.95 (inactive) and the fold change under setting [2] was determined as 1.47. Also, the cell count was determined as 5200 under setting [3] and 5470 under setting [4].
For `CCOc1c2c(c(OCC)c3ccccc13)C(=O)N(c1ccc(CC(=O)NS(=O)(=O)c3ccccc3)cc1)C2` the same measures were 0.911 (inactive), 1.11, 5560 and 6100.
For `CCCCC[C@H](O)/C=C/[C@@H]1[C@H]2C/C=C\CCCC(=O)O[C@@H]1C[C@@H]2O` the same measures were 0.912 (inactive), 0.907, 5380 and 5900.
For `O=C(CCc1ccc(O)c(O)c1)N[C@@H](CC(=O)OCc1ccccc1)C(=O)OCc1ccccc1`, in that order: 1.01 (inactive), 0.94, 6350 and 6270.
As to `CCCCC/C=C\C=C1\C(=O)CC[C@@H]1C/C=C\CCCC(=O)O`, the fold change was 0.94 (inactive) under setting [1] and 0.792 under setting [2]. Besides, the cell count reads like this: under setting [3], 5640; under setting [4], 6000.
For `CCOC(=O)/C=C/[C@H](CC(C)C)NC(=O)[C@H](CO)NC(=O)[C@@H](NC(=O)c1cccc(O)c1C)C(C)C`, in that order: 0.61 (active), 0.781, 3640 and 5980.
For `O=C(O)CCC/C=C\C[C@@H]1C(=O)C[C@@H](O)[C@@H]1/C=C/[C@@H](O)CC1CCCCC1`, in that order: 1.22 (inactive), 0.461, 7070 and 5800.
As for `CCCCCCCCCCCCCC(=O)OCC`, the fold change is, setting by setting: under setting [1], 1.01 (inactive); under setting [2], 1.49. This molecule also registered a cell count under setting [3] of 5310 and a cell count under setting [4] of 5240.
Turning to `OCC(O)[C@@H](O)CO` (stereo partly specified), the fold change runs as follows: under setting [1], 0.92 (inactive); under setting [2], 0.896. Moreover, the cell count stood at 8910 under setting [3] and 9680 under setting [4].
For `CCCCCC(=O)CC[C@H]1[C@H](O)CC(=O)[C@@H]1C/C=C\CCCC(=O)O` the same measures were 0.975 (inactive), 1.25, 6140 and 6290.
With `O=Cc1cccc2[nH]ccc12`, the fold change was 1.14 (inactive) under setting [1] and 0.821 under setting [2]. Moreover, the cell count reads like this: under setting [3], 6070; under setting [4], 5350.
For `CC#CCC(C)[C@@H](O)/C=C/[C@@H]1[C@H]2C/C(=C/CCCC(=O)O)C[C@H]2C[C@H]1O` (stereo partly specified) the same measures were 0.965 (inactive), 2.36, 5460 and 5660.
For `CCCCC[C@H](O)CC[C@@H]1[C@H]2Cc3cccc(OCC(=O)O)c3C[C@H]2C[C@H]1O`, in that order: 0.95 (inactive), 1.46, 6200 and 6530.
For `OC[C@H]1NC[C@H](O)[C@@H](O)[C@@H]1O`, in that order: 0.965 (inactive), 0.787, 5000 and 5180.
Turning to `CO[C@H]1CC(O[C@@H]2/C(C)=C/C[C@@H]3C[C@@H](C[C@]4(C=C[C@H](C)[C@@H](C5CCCCC5)O4)O3)OC(=O)[C@@H]3C=C(C)[C@@H](O)[C@H]4OC/C(=C\C=C\[C@@H]2C)[C@]43O)O[C@@H](C)C1O[C@H]1C[C@H](OC)[C@@H](O)[C@H](C)O1` (stereo partly specified), the fold change is, setting by setting: under setting [1], 0.703 (inactive); under setting [2], 1.24. In addition, the cell count reads like this: under setting [3], 405; under setting [4], 576.
For `CCCCCC#CCC#CCC#CCCCCCCC(=O)O`, in that order: 0.97 (inactive), 0.33, 5730 and 5910.
Take `COc1ccc(C[C@H](N)C(=O)N[C@H]2[C@@H](O)[C@H](n3cnc4c(N(C)C)ncnc43)O[C@@H]2O)cc1`: the fold change under setting [1] is 0.887 (inactive) and the fold change under setting [2] was 1.17. In addition, the cell count runs as follows: under setting [3], 1130; under setting [4], 1270.
As to `CCCCCC(=O)/C=C/[C@@H]1[C@@H](CCCCCCC(=O)O)[C@@H](O)C[C@H]1O`, the fold change is 1.03 (inactive) under setting [1] and 1.29 under setting [2]. Moreover, the cell count runs as follows: under setting [3], 5670; under setting [4], 5520.
For the molecule `CCCCCCCC/C=C\CCCCCCCCCCCC(=O)O`, the fold change is 1.01 (inactive) under setting [1] and 0.826 under setting [2]. Also, the cell count reads like this: under setting [3], 6030; under setting [4], 5990.
On to `Nc1nc2c([nH]c(=O)n2[C@@H]2O[C@H](CO)[C@@H](O)[C@H]2O)c(=O)[nH]1`, for which the fold change runs as follows: under setting [1], 1.03 (inactive); under setting [2], 0.878. For the same molecule, the cell count reads like this: under setting [3], 5770; under setting [4], 5600.
With `CCCCC[C@H](O)/C=C/[C@@H]1[C@H]2C[C@H](CCCCC(=O)O)O[C@H]2C[C@H]1O`, the fold change was 0.999 (inactive) under setting [1] and 1.41 under setting [2]. Moreover, the cell count came out at 6310 under setting [3] and 6310 under setting [4].
